Data reported in the supplement of paper PMC10849652.
Targets with a hit are over-represented here; the source holds about 7,900 in all. About 0.6% of all pairs of compound and target were hits.

Tests used:
Test in all cases: log2 fold change, soluble protein after heating vs DMSO (PISA); higher = thermal stabilisation; K562 cells, 10 uM, 30 min; active = over 0.2 and 3.5 SD of the protein, either way, in both replicates (recomputed)
[1] = compound: C#Cc1cccc(Nc2ncnc3cc(OCCOC)c(OCCOC)cc23)c1 [erlotinib]
Method in brief: (§1)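 Soluble protein was defined as the supernatant after 21,000xg for 90 min. It came from K562 cells at 2×10^6 cells/mL given 10 μM compound for 30 min, heated in aliquots for 3 min across 48°C-58°C, pooled, and extracted in PBS with 0.5% NP-40 at 4°C, and was quantified by TMTpro 16plex LC-MS/MS with equalised channel sums. Thermal stability against control samples, from duplicates, is reported as log2 fold change.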

[2] = compound: C/C(=N\NC(=O)C1=CC(=CC=C1)S(=O)(=O)N2CCOCC2)/C3=C(C=CC(=C3)Cl)O
Method in brief: as §1

[3] = compound: C1=CC(=C(C=C1Cl)C2=NC3=NC=CN=C3C(=N2)NC4=CC=NC=C4)F
Method in brief: as §1

[4] = compound: C1=CC(=CC=C1C2=NC3=C(N2)C=C(C=C3)C(=O)N)OC4=CC=C(C=C4)Cl
Method in brief: as §1

[5] = compound: C1=CC2=C(C=CC(=C2)/C=C\3/C(=O)NC(=NCC4=CC=CS4)S3)N=C1
Method in brief: as §1

[6] = compound: C1=CC2=NC=CN=C2C=C1/C=C/3\C(=O)NC(=O)S3
Method in brief: as §1

[7] = compound: C1=CC=C(C=C1)C2=NC(=C(N2)C3=CC=NC=C3)C4=CC(=C(C=C4)Cl)O
Method in brief: as §1

[8] = compound: C1=CC=C2C(=C1)C3=NNC4=CC=CC(=C43)C2=O
Method in brief: as §1

[9] = compound: C1CCN(C1)C(=O)NC2=CC=CC(=C2)NC3=NC=C(C(=N3)NCCC4=CN=CN4)Br
Method in brief: as §1

[10] = compound: C1CN(CCC1(CC2=CC=C(C=C2)Cl)N)C3=NC=NC4=C3C=CN4
Method in brief: as §1

[11] = compound: C1COCCN1CCN2C3=CC=CC=C3N=C2NC(=O)C4=CC(=CC=C4)[N+](=O)[O-] [IRAK-1-4 Inhibitor I]
Method in brief: as §1

[12] = compound: C=CC(=O)N1CCC[C@@H](n2nc(-c3ccc(Oc4ccccc4)cc3)c3c(N)ncnc32)C1 [ibrutinib]
Method in brief: as §1

[13] = compound: CC(=O)c1cnc2ccc(-c3cc(Cl)c(O)c(Cl)c3)nc2c1N[C@H]1CC[C@H](CN(C)C)CC1
Method in brief: as §1

[14] = compound: CC(C)(C)Cn1c(N)nc2ccc(-c3[nH]c(C(C)(C)C)nc3-c3ccc(F)cc3)nc21 [ralimetinib]
Method in brief: as §1

[15] = compound: CC(C)(O)CC(=O)NCCn1ccc2ncnc(Nc3ccc(Oc4cccc(C(F)(F)F)c4)c(Cl)c3)c21
Method in brief: as §1

[16] = compound: CC(C)C1=C2N=C(C=C(N2N=C1)NCC3=CC=CC=C3)NCCCCCCN
Method in brief: as §1

[17] = compound: CC(C)C[C@@H](C=O)NC(=O)[C@H](CC(C)C)NC(=O)[C@H](CC(C)C)NC(=O)OCc1ccccc1
Method in brief: as §1

[18] = compound: CC(C)N(C[C@H]1O[C@@H](n2cnc3c(N)ncnc32)[C@H](O)[C@@H]1O)[C@H]1C[C@@H](CCc2nc3cc(C(C)(C)C)ccc3[nH]2)C1 [pinometostat]
Method in brief: as §1

[19] = compound: CC1=C(C(CC(=O)N1)C2=CC=C(C=C2)C(F)(F)F)C(=O)NC3=C(C=C4C(=C3)C=NN4)F
Method in brief: as §1

[20] = compound: CC1=C(C2=C(C=C1)C(=O)C3=CC=CC=C3N2CCCN)C
Method in brief: as §1

Measured: log2 fold change

DCAF13 (UniProt Q9NV06)
inactive: [1] -0.085 | [2] -0.172 | [3] -0.441 | [4] 0.079 | [5] -0.114 | [6] -0.05 | [7] -0.034 | [8] -0.047 | [9] 0.044 | [10] -0.094 | [11] -0.079 | [12] 0.019 | [13] 0.101 | [14] 0.077 | [15] 0.032 | [16] -0.078 | [17] 0.165 | [18] 0.263 | [19] 0.037 | [20] -0.33

CTSA (UniProt P10619)
UniProt P10619, sequence (P10619 whole entry, looked up): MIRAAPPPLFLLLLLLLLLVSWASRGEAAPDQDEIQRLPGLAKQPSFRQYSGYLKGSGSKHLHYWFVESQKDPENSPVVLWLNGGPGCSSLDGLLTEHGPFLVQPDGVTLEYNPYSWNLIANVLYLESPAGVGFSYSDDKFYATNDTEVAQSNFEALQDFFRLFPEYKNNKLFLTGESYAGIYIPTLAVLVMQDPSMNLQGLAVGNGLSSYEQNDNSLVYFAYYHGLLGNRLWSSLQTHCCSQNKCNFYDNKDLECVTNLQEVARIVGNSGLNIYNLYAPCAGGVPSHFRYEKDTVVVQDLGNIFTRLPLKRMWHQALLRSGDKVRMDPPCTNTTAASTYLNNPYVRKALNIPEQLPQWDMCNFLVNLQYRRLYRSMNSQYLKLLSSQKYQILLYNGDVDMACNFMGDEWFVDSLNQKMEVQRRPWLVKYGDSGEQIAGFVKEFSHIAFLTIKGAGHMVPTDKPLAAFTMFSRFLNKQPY
inactive: [1] -0.058 | [2] -0.065 | [3] 0.001 | [4] -0.004 | [5] -0.053 | [6] 0.018 | [7] 0.04 | [8] 0.003 | [9] 0.021 | [10] 0.051 | [11] -0.006 | [12] 0.017 | [13] 0.038 | [14] -0.027 | [15] 0.027 | [16] -0.204 | [17] -0.017 | [18] 0.014 | [19] 0.014 | [20] -0.058

CTSZ (UniProt Q9UBR2)
UniProt Q9UBR2, sequence (Q9UBR2 whole entry, looked up): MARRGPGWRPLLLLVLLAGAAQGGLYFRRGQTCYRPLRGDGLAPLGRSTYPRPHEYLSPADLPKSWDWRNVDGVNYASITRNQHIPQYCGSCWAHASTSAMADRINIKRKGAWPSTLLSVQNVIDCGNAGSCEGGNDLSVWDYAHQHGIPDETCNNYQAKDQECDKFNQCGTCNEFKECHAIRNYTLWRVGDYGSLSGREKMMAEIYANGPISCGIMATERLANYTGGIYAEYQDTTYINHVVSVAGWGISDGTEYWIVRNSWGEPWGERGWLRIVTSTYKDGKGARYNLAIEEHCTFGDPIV
inactive: [1] 0.053 | [2] -0.025 | [3] 0.027 | [4] -0.047 | [5] -0.013 | [6] 0.023 | [7] -0.017 | [8] 0.073 | [9] 0.057 | [10] 0.09 | [11] 0.008 | [12] -0.02 | [13] 0.053 | [14] -0.062 | [15] 0 | [17] 0.082 | [18] -0.076 | [19] 0.015 | [20] -0.036
active: [16] -0.395

DBN1 isoform 3 (UniProt Q16643)
UniProt Q16643, sequence (Q16643 whole entry, looked up): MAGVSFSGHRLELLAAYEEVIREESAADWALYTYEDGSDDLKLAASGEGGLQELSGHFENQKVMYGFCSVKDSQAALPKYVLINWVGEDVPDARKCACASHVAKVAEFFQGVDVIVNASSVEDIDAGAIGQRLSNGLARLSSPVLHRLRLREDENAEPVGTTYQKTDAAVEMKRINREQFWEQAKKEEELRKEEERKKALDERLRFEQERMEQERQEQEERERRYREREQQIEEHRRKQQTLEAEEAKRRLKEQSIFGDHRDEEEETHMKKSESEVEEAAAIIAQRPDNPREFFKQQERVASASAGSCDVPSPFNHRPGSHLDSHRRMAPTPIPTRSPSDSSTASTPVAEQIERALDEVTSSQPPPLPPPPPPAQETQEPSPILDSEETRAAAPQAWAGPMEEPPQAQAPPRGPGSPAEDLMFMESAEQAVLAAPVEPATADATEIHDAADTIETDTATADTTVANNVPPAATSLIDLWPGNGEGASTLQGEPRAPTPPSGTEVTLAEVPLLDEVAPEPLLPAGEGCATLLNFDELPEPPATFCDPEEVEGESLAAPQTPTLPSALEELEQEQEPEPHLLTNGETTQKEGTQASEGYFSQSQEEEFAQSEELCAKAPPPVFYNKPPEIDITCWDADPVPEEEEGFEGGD
inactive: [1] -0.095 | [2] -0.047 | [3] -0.028 | [4] 0.039 | [5] -0.074 | [6] 0.02 | [7] 0.021 | [8] -0.029 | [9] 0.089 | [10] 0.041 | [11] -0.06 | [12] 0.099 | [13] 0.061 | [14] 0.072 | [15] 0.151 | [16] 0.047 | [17] -0.02 | [18] -0.005 | [19] 0.05 | [20] -0.091

EIF4A1 (UniProt P60842)
inactive: [1] 0.036 | [2] 0.049 | [3] 0.047 | [4] -0.023 | [5] 0.016 | [6] -0.021 | [7] 0.007 | [8] 0.035 | [9] -0.039 | [10] 0.054 | [11] -0.008 | [12] -0.022 | [13] -0.131 | [14] 0.026 | [15] -0.151 | [16] -0.124 | [17] -0.001 | [18] 0.016 | [19] -0.011 | [20] 0.017

DNAJB1 (UniProt P25685)
UniProt P25685, sequence (P25685 whole entry, looked up): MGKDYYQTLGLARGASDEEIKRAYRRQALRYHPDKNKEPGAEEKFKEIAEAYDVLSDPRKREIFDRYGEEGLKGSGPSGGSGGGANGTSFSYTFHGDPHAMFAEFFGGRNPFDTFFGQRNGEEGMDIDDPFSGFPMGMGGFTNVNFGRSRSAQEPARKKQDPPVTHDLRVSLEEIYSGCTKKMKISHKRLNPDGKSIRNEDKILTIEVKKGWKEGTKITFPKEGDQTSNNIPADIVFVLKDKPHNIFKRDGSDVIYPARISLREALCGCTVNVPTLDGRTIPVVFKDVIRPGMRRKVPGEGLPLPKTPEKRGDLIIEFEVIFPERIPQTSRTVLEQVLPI
inactive: [1] 0.005 | [2] 0.017 | [3] 0.012 | [4] 0.008 | [5] 0.024 | [6] 0.053 | [7] 0.024 | [8] -0.025 | [9] -0.019 | [10] 0.009 | [11] -0.059 | [12] -0.011 | [13] -0.017 | [14] 0 | [15] -0.012 | [16] -0.015 | [17] -0.065 | [18] -0.086 | [19] -0.004 | [20] 0.022

DYNC1I2 isoform 5 (UniProt Q13409)
inactive: [1] -0.009 | [2] -0.016 | [3] -0.033 | [4] 0.003 | [5] 0.025 | [6] -0.006 | [7] 0.057 | [8] 0.016 | [9] 0.007 | [10] 0.018 | [11] 0.022 | [12] 0.016 | [13] 0.022 | [14] 0.013 | [15] -0.003 | [16] 0.041 | [17] 0.062 | [18] -0.019 | [19] -0.015 | [20] -0.032

DCUN1D1 (UniProt Q96GG9)
UniProt Q96GG9, sequence (Q96GG9 whole entry, looked up): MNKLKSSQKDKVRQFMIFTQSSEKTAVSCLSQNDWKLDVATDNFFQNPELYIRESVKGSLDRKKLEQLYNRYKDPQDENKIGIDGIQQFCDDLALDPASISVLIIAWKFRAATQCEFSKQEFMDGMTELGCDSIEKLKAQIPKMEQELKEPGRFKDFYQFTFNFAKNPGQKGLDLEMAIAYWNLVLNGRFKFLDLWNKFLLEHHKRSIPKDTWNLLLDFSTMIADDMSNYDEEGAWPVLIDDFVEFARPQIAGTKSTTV
inactive: [1] -0.038 | [2] 0.052 | [3] 0.041 | [4] -0.009 | [5] 0.015 | [6] 0.001 | [7] 0.021 | [8] -0.014 | [9] -0.017 | [10] 0.024 | [11] 0.031 | [12] 0.016 | [13] -0.06 | [14] -0.047 | [15] -0.002 | [16] -0.061 | [17] -0.022 | [18] -0.035 | [19] 0.014 | [20] 0.018

DTYMK (UniProt P23919)
UniProt P23919, sequence (P23919 whole entry, looked up): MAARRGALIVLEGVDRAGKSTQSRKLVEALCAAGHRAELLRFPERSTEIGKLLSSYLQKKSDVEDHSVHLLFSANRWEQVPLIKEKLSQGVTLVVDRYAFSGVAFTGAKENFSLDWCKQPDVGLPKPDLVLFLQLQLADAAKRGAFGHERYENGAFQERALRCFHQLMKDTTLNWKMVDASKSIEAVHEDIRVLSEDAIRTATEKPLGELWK
inactive: [1] -0.007 | [2] 0.025 | [3] 0.013 | [4] 0.04 | [5] -0.027 | [6] 0.044 | [7] -0.017 | [8] 0.095 | [9] 0.015 | [10] 0.016 | [11] 0.076 | [12] -0.003 | [13] -0.02 | [14] -0.056 | [15] -0.178 | [16] -0.029 | [17] -0.013 | [18] 0.039 | [19] -0.01 | [20] 0.084

DNM2 (UniProt P50570)
UniProt P50570, sequence (P50570 whole entry, looked up): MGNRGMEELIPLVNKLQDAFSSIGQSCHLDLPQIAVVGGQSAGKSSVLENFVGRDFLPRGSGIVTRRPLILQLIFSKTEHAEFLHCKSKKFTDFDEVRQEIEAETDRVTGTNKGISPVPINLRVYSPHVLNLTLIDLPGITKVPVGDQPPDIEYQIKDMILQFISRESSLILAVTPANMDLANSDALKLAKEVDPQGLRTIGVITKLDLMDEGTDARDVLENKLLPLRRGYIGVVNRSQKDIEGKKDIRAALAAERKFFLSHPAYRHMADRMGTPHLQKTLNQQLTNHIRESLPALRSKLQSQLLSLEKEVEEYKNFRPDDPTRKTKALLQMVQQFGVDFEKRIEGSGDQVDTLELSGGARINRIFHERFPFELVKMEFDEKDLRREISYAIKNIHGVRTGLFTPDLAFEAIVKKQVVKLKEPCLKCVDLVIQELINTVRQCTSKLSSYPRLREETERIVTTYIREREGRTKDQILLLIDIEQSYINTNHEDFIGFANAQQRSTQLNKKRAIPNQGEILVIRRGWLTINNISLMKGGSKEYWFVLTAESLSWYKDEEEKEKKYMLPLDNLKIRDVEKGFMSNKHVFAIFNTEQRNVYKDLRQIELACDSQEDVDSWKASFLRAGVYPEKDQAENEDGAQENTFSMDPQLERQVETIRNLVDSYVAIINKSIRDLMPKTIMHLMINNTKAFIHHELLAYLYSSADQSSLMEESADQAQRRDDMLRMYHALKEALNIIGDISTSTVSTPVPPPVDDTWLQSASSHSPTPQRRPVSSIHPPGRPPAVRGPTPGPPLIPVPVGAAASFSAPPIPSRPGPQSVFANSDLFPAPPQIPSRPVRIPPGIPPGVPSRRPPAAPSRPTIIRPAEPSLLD
inactive: [1] 0.042 | [2] 0.065 | [3] 0.01 | [4] -0.025 | [5] 0.046 | [6] -0.001 | [7] 0.019 | [8] 0.033 | [9] 0.015 | [10] -0.003 | [11] 0.022 | [12] 0.017 | [13] -0.023 | [14] -0.02 | [15] -0.081 | [16] -0.075 | [17] 0.029 | [18] -0.014 | [19] -0.012 | [20] 0.076

DNAJB12 (UniProt Q9NXW2)
UniProt Q9NXW2, sequence (Q9NXW2 whole entry, looked up): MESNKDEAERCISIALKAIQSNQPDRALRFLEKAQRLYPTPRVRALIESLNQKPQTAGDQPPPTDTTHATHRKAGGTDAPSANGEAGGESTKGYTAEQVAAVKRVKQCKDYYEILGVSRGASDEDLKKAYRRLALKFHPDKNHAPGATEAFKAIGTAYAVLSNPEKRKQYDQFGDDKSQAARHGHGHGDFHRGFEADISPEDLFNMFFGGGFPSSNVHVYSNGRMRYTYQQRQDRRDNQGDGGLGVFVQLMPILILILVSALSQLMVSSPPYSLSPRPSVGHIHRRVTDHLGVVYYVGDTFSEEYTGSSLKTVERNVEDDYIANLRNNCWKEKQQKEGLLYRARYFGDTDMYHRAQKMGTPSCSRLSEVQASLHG
active: [14] -0.767
inactive: [1] -0.039 | [2] -0.001 | [3] 0.003 | [4] 0.102 | [5] 0.004 | [6] 0.032 | [7] 0.006 | [8] -0.064 | [9] 0.044 | [10] 0.033 | [11] -0.026 | [12] 0.004 | [13] -0.013 | [15] -0.032 | [16] -0.012 | [17] 0.076 | [18] 0.021 | [19] 0.05 | [20] 0.022

CTU1 (UniProt Q7Z7A3)
UniProt Q7Z7A3, sequence (Q7Z7A3 whole entry, looked up): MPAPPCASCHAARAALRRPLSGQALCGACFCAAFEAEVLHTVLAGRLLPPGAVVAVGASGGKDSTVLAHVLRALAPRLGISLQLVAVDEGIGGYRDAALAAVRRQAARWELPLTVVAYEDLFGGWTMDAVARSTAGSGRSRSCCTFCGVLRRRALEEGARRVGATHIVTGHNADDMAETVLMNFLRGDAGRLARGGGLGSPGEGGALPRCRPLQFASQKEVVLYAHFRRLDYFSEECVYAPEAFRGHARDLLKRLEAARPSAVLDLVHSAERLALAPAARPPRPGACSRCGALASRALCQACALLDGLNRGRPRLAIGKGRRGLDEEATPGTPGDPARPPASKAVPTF
inactive: [1] 0.05 | [2] -0.01 | [3] 0.079 | [4] 0.047 | [5] 0.079 | [6] 0.011 | [7] 0.04 | [8] 0.042 | [9] 0.032 | [10] 0.008 | [11] 0.026 | [12] 0.041 | [13] 0.02 | [14] 0.005 | [15] -0.054 | [16] -0.052 | [17] -0.041 | [18] 0.007 | [19] 0.007 | [20] -0.021

DUS2 (UniProt Q9NX74)
inactive: [1] -0.002 | [2] -0.022 | [3] 0.043 | [4] 0.088 | [5] 0.166 | [6] -0.011 | [7] -0.009 | [8] -0.123 | [9] -0.028 | [10] 0.021 | [11] 0.014 | [12] 0.041 | [13] -0.063 | [14] 0.033 | [15] -0.161 | [16] 0.043 | [17] 0.044 | [18] -0.001 | [19] 0.035 | [20] -0.1

DDX4 (UniProt Q9NQI0)
UniProt Q9NQI0, sequence (Q9NQI0 whole entry, looked up): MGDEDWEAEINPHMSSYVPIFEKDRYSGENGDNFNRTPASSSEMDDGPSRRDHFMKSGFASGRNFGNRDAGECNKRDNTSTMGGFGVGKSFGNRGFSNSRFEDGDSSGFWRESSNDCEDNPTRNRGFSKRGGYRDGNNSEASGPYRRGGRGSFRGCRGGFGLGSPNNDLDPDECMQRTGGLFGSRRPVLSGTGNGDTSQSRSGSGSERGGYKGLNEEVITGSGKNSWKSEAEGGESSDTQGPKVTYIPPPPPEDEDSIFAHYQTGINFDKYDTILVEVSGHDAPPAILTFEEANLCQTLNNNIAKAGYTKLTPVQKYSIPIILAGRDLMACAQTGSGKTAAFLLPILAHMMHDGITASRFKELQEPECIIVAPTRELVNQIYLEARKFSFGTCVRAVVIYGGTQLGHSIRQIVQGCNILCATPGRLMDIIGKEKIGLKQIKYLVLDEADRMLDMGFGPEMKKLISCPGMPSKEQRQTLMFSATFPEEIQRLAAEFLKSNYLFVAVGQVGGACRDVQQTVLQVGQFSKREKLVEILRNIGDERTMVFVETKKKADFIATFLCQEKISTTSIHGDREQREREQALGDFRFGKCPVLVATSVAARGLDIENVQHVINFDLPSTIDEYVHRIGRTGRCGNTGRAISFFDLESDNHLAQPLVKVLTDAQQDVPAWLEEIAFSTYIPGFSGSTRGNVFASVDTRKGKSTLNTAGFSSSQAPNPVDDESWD
inactive: [1] 0.576 | [2] -0.071 | [3] -0.23 | [4] -0.056 | [5] 0.006 | [6] 0 | [7] -0.305 | [8] 0.006 | [9] 0.053 | [10] -0.273 | [11] -0.033 | [12] -0.046 | [13] -0.035 | [14] -0.063 | [15] 0.203 | [16] 0.02 | [17] 0.239 | [18] 0.24 | [19] 0.03 | [20] 0.033

DHRS3 (UniProt O75911)
UniProt O75911, sequence (O75911 whole entry, looked up): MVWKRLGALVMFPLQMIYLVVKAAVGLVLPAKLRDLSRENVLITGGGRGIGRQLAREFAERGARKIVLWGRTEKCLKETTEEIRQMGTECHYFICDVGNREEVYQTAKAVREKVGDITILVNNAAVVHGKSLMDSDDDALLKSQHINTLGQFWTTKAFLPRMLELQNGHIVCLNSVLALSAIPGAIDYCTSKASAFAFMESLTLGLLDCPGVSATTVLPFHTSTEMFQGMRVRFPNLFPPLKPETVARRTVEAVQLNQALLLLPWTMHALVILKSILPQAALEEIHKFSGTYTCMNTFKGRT
inactive: [1] 0.116 | [2] 0.041 | [3] 0.11 | [4] 0.018 | [5] 0.155 | [6] -0.037 | [7] 0.024 | [8] 0.074 | [9] 0.005 | [10] 0.191 | [11] 0 | [12] 0.027 | [13] -0.083 | [14] 0.001 | [15] 0.143 | [16] 0.018 | [17] -0.017 | [18] -0.056 | [19] -0.055 | [20] 0.03

DHX16 (UniProt O60231)
inactive: [1] 0.01 | [2] 0.05 | [3] 0.224 | [4] 0.027 | [5] 0.007 | [6] -0.01 | [7] 0.014 | [8] 0.013 | [9] -0.044 | [10] 0.024 | [11] -0.006 | [12] 0 | [14] -0.001 | [15] -0.025 | [16] -0.002 | [17] 0.009 | [18] 0.004 | [19] -0.045 | [20] 0.159
active: [13] -0.257
